Test results: PubChem BioAssay (NCI)
Compounds without any hit were thinned out: in the full panel of roughly 83,000, 20% have a hit.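 The test compound was applied at a single concentration to cells in 96-well plates for 48 hours, and percent growth was recorded.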 Unmarked numbers belong to inactive results. The source made the active and inactive calls. How the source made its calls: active means growth percent below 10; inactive means the rest.

tested on: OVCAR-3 ovarian; assay: NCI-60 one-dose screen, 48 h (100 = growth as untreated, 0 = no growth, -100 = all killed); conditions: 10 µM unless noted

`C1=C\COCc2cc(ccc2OCCN2CCCC2)Nc2nccc(n2)-c2cccc(c2)COC/1` was tested, and the growth was 2.03% (active).
`C=CCn1c(=O)c2cnc(Nc3ccc(N4CCN(C)CC4)cc3)nc2n1-c1cccc(C(C)(C)O)n1` was tested, and the growth was -8.58% (active).

Compared with `O=C(Nc1cn[nH]c1-c1nc2ccc(CN3CCOCC3)cc2[nH]1)NC1CC1`, `CC(C)CC(=O)Nc1n[nH]c2c1CN(C(=O)C1CCN(C)CC1)C2(C)C` is higher in growth: 11.7% for the first, 18.3% for the second.

First: Cc1cc2c(-c3nc4ccccn4c3N)c(O)c(O)cc2c(O)c1-c1c(C)cc2c(-c3nc4ccccn4c3N)c(O)c(O)cc2c1O
Second: Cc1csc(-c2nnc(Nc3ccc(Oc4ncccc4-c4ccnc(N)n4)cc3)c3ccccc23)c1
The growth of the first is lower: 26.5% for the first, 56% for the second.

With `Cc1ccccc1N1C(c2ccccc2)=NNC12C=CC(=O)C=C2Cl` (stereo unspecified) the growth was 118%.

tested on: NCI/ADR-RES ovarian; assay: as above; conditions: 10 µM unless noted

First: Cc1cc(C)n(CC(=O)Nc2ccc(-c3nc4ccccc4s3)cc2)n1
Second: COc1ccc(Cl)c(Nc2nc3ccccc3nc2NS(=O)(=O)c2cccc(NC(=O)C(C)(C)N)c2)c1
The growth of the first is higher: 103% for the first, 52.6% for the second.

Going from `CNS(=O)(=O)Nc1nccc(Cc2c(C)c3ccc(Oc4ncccn4)cc3oc2=O)c1F` to `CCN(CCCOc1ccc2c(Nc3cc(CC(=O)Nc4cccc(F)c4)[nH]n3)ncnc2c1)CCOP(=O)(O)O`, the growth rises from 70.6% to 98.3%.

Going from `C[C@@H](Oc1cc(-n2cnc3ccc(CN4CCN(C)CC4)cc32)sc1C(N)=O)c1ccccc1C(F)(F)F` to `Nc1ncnc2c1ccn2-c1cccc(NC(=O)c2ccc(N3CCOCC3)c(C(F)(F)F)c2)c1`, the growth rises from 18.5% to 26.2%.

Going from `C#Cc1cccc(Nc2ncnc3cc(OCCOC)c(OCCOC)cc23)c1` to `COc1cc2c(Oc3ccc4[nH]c(C)cc4c3F)ncnc2cc1OCCCN1CCCC1`, the growth rises from 56.9% to 88.5%.

First: O=C(Nc1ccc(Nc2ncnc3sc4c(c23)CCOC4)cc1)Nc1ccc(Cl)c(C(F)(F)F)c1
Second: C[C@@H](NC(=O)c1ncnc(N)c1Cl)c1ncc(C(=O)Nc2cc(C(F)(F)F)c(Cl)cn2)s1
The growth of the first is higher: 94.7% for the first, 79.8% for the second.

First: CCCCN1C(=O)c2cccc3c(-c4ccc5c(c4)ncn5C4CCCCC4)ccc(c23)C1=O
Second: O=c1[nH]ccc2c(S(=O)(=O)N3CCCNCC3)cccc12
The growth of the first is higher: 92.5% for the first, 75.4% for the second.

Compared with `COc1cc(Nc2c(C#N)cnc3cc(OCCCN4CCN(C)CC4)c(OC)cc23)c(Cl)cc1Cl`, `COc1ccc2c(CCCc3ccc(Cl)cc3Cl)c3[n+](cc2c1OC)CCc1cc2c(cc1-3)OCO2` is lower in growth: 78.6% for the first, 76.4% for the second.

Compared with `C/C(=C(/c1ccc(Cl)cc1)c1ccc(OCCN2CCCC2)cc1)c1ccccc1`, `NC[C@@](O)(c1ccc(Cl)cc1)c1ccc(-c2cn[nH]c2)cc1` is lower in growth: 77.6% for the first, 40.9% for the second.

Compared with `C/C=C/C=N/NC(=S)Nc1ccccc1`, `Cc1cc(O)cc(-c2c(-c3ccnc(-c4cccnc4)c3)cnn2C)c1` is lower in growth: 99% for the first, 67.2% for the second.

First: CS(=O)(=O)N1CCN(Cc2cc3nc(-c4cccc5[nH]ncc45)nc(N4CCOCC4)c3s2)CC1
Second: C[C@@H](Nc1cc(F)cc(F)c1)c1cc(C(=O)N(C)C)cc2c(=O)cc(N3CCOCC3)oc12
The growth of the first is lower: 32.1% for the first, 85.4% for the second.

First: Cn1cc(-c2cnn3c(N)c(Br)c([C@@H]4CCCNC4)nc23)cn1
Second: CC(C)(C)c1cnc(CSc2cnc(NC(=O)C3CCNCC3)s2)o1
The growth of the first is lower: 51.5% for the first, 53% for the second.

`Cn1c(=O)c(F)c(Nc2ccc(I)cc2F)c2c(=O)n(C[C@@H](O)CO)cnc21` was tested, and the growth was 60.6%.

For `COc1ccc(-c2ccc3c(N4CCOC[C@@H]4C)nc(N4CCOC[C@@H]4C)nc3n2)cc1CO`, the growth was -1.68% (active).
`O=C(Nc1cccc(Cl)c1)Nc1ncc(CCNc2ncnc3ccsc23)s1` was tested, and the growth was 9.39% (active).
With `COc1ncc(-c2ccc3nccc(-c4ccnnc4)c3c2)cc1NS(=O)(=O)c1ccc(F)cc1F` the growth was -20% (active).
`COc1cc(OC)c(/C=C/S(=O)(=O)Cc2ccc(OC)c(NCC(=O)O)c2)c(OC)c1` was tested, and the growth was 9.1% (active).
With `C=CC(=O)Nc1cc(Nc2nccc(-c3cn(C)c4ccccc34)n2)c(OC)cc1N(C)CCN(C)C` the growth was -38.8% (active).
With `CN[C@@H]1C[C@H]2O[C@@](C)([C@@H]1OC)n1c3ccccc3c3c4c(c5c6ccccc6n2c5c31)C(=O)N[C@H]4O` the growth was -39.1% (active).
